This note sets out measurements from publication PMC8384837, “Expanding the binding specificity for RNA recognition by a PUF domain”.

Changes are numbered by the printed parent chain.

Experiment in all cases: yeast three-hybrid, YBZ-1, SC-Leu-His + 0.5 mM 3-AT, 4 days
Holding throughout (details): tags: N-Gal4 AD-HA kept; label: inside an RPR1-promoter hybrid RNA with tandem MS2 sites; ssRNA

One assay concerns the target PUM1 PUF domain R3-EWC (Homo sapiens, UniProt Q14671 828-1176, C935E;R936W;Q939C). Put shortly: (§1)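 Sequencing with Illumina followed PCR amplification of the repeat regions from transformants grown four days on SC-Leu (input) or SC-Leu-His + 0.5 mM 3-AT (selection). The transformants were strain YBZ-1 with a LexA–MS2 coat fusion and a HIS3 reporter, carrying Pumilio-1 PUF domain libraries and matching RNA elements. The interaction score is the log change in variant frequency from input to selection, computed in log2 with a pseudocount of 1 for absent variants.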

For another assay, the target named is PUM1 PUF domain R7-LNR (Homo sapiens, UniProt Q14671 828-1176, S1079L;E1083R). Put shortly:
as §1

The target of another assay is T1, PUM1 PUF domain R6-GFG (Homo sapiens, UniProt Q14671 828-1176, N1043G;Y1044F;Q1047G).
T1 sequence: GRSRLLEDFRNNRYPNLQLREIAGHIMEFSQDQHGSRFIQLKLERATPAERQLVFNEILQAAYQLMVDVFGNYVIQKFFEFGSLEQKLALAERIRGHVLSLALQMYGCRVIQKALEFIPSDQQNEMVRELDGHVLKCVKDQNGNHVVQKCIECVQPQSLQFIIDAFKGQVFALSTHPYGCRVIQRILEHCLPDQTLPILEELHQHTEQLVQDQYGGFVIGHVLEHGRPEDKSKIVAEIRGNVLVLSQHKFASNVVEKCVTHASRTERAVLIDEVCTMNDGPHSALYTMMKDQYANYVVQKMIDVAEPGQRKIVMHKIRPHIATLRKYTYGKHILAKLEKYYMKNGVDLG
A digest of the protocol: as §1

Another assay deals with PUM1 PUF domain R5-MPR (Homo sapiens, UniProt Q14671 828-1176, C1007M;R1008P;Q1011R). Put shortly:
as §1

The next assay deals with PUM1 PUF domain R8-RWD (Homo sapiens, UniProt Q14671 828-1176, N1122R;Y1123W;Q1126D). Put shortly: as §1
Sequence of PUM1 PUF domain R8-RWD (Q14671 828-1176 N1122R/Y1123W/Q1126D): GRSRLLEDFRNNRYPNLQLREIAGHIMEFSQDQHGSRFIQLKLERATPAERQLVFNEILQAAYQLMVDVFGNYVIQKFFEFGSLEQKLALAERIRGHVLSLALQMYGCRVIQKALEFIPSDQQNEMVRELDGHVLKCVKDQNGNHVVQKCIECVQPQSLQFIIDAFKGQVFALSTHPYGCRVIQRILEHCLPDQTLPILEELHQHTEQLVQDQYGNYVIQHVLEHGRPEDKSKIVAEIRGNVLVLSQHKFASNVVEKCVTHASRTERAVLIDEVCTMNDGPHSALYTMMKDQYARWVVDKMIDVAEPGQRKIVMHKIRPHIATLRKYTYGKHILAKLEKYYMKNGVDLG
A further assay deals with PUM1 PUF domain R1-KHR (Homo sapiens, UniProt Q14671 828-1176, S863K;R864H;Q867R). Put shortly: as §1
Another assay deals with PUM1 PUF domain R1-VYR (Homo sapiens, UniProt Q14671 828-1176, S863V;R864Y;Q867R). Put shortly:
as §1

A further assay has as its target PUM1 PUF domain R1-KDS (Homo sapiens, UniProt Q14671 828-1176, S863K;R864D;Q867S). A digest of the protocol:
as §1

For a further assay, the target named is PUM1 PUF domain R8-KHG (Homo sapiens, UniProt Q14671 828-1176, N1122K;Y1123H;Q1126G). Put shortly:
as §1

The target in another assay is PUM1 PUF domain R2-NRD (Homo sapiens, UniProt Q14671 828-1176, Y900R;Q903D). A digest of the protocol:
as §1

The target in the next assay is T2, PUM1 PUF domain R6-SRE (Homo sapiens, UniProt Q14671 828-1176, N1043S;Y1044R;Q1047E).
T2 sequence: T1 sequence with G216S, F217R, G220E
A digest of the protocol:
as §1

In a further assay the target is PUM1 PUF domain R5-RQI (Homo sapiens, UniProt Q14671 828-1176, C1007R;R1008Q;Q1011I). A digest of the protocol: as §1
Sequence of PUM1 PUF domain R5-RQI (Q14671 828-1176 C1007R/R1008Q/Q1011I): as the sequence (Q14671 828-1176 N1122R/Y1123W/Q1126D) above, with C180R, R181Q, Q184I, R295N, W296Y, D299Q counted along it
The next assay has as its target PUM1 PUF domain R5-KAE (Homo sapiens, UniProt Q14671 828-1176, C1007K;R1008A;Q1011E). Put shortly:
as §1

For a further assay, the target named is PUM1 PUF domain R3-RER (Homo sapiens, UniProt Q14671 828-1176, C935R;R936E;Q939R). Put shortly: as §1
Sequence of PUM1 PUF domain R3-RER (Q14671 828-1176 C935R/R936E/Q939R): as the sequence (Q14671 828-1176 N1122R/Y1123W/Q1126D) above, with C108R, R109E, Q112R, R295N, W296Y, D299Q counted along it
The target of a further assay is PUM1 PUF domain R4-PHK (Homo sapiens, UniProt Q14671 828-1176, N971P;Q975K). Put shortly:
as §1

Another assay deals with PUM1 PUF domain R4-APR (Homo sapiens, UniProt Q14671 828-1176, N971A;H972P;Q975R). Put shortly: as §1
Sequence of PUM1 PUF domain R4-APR (Q14671 828-1176 N971A/H972P/Q975R): as the sequence (Q14671 828-1176 N1122R/Y1123W/Q1126D) above, with N144A, H145P, Q148R, R295N, W296Y, D299Q counted along it

Sequence of PUM1 PUF domain R5-KAE (Q14671 828-1176 C1007K/R1008A/Q1011E): as the sequence (Q14671 828-1176 N1122R/Y1123W/Q1126D) above, with C180K, R181A, Q184E, R295N, W296Y, D299Q counted along it
Sequence of PUM1 PUF domain R1-KDS (Q14671 828-1176 S863K/R864D/Q867S): as the sequence (Q14671 828-1176 N1122R/Y1123W/Q1126D) above, with S36K, R37D, Q40S, R295N, W296Y, D299Q counted along it
Sequence of PUM1 PUF domain R5-MPR (Q14671 828-1176 C1007M/R1008P/Q1011R): as the sequence (Q14671 828-1176 N1122R/Y1123W/Q1126D) above, with C180M, R181P, Q184R, R295N, W296Y, D299Q counted along it
Sequence of PUM1 PUF domain R4-PHK (Q14671 828-1176 N971P/Q975K): as the sequence (Q14671 828-1176 N1122R/Y1123W/Q1126D) above, with N144P, Q148K, R295N, W296Y, D299Q counted along it

As to “GGCUAGAACUAGUGGAUCCCCCGGCGCCCGGCGGCUCGAGCCCGGGUAAGUGUAACUAGUCUGCAUGCCGCCGGGCGCCAUGCCUGCAGGUCGACUCUAGAAAACAUG”, the binding signal with PUM1 PUF domain R3-EWC is 4.45 log2 enrichment (interaction score).
For “GGCUAGAACUAGUGGAUCCCCCGGCGCCCGGCGGCUCGAGCCCGGGUAAGUCUAAAUAGUCUGCAUGCCGCCGGGCGCCAUGCCUGCAGGUCGACUCUAGAAAACAUG”, the binding signal with PUM1 PUF domain R7-LNR is 3.62 log2 enrichment (interaction score).
In the case of “GGCUAGAACUAGUGGAUCCCCCGGCGCCCGGCGGCUCGAGCCCGGGUAAGUGUAAAUAGUCUGCAUGCCGCCGGGCGCCAUGCCUGCAGGUCGACUCUAGAAAACAUG”, the figures for the binding signal with PUM1 PUF domain R6-GFG, in the assay with PUM1 PUF domain R5-MPR and with PUM1 PUF domain R8-RWD were 3.55 log2 enrichment (interaction score), 1.45 log2 enrichment (interaction score) and 2.26 log2 enrichment (interaction score), respectively.
Take “GGCUAGAACUAGUGGAUCCCCCGGCGCCCGGCGGCUCGAGCCCGGGUAAGUGUAAAUUGUCUGCAUGCCGCCGGGCGCCAUGCCUGCAGGUCGACUCUAGAAAACAUG”: the binding signal in the assay with PUM1 PUF domain R1-KHR is 2.59 log2 enrichment (interaction score).
In the case of “GGCUAGAACUAGUGGAUCCCCCGGCGCCCGGCGGCUCGAGCCCGGGUAAGUGUAAAUCGUCUGCAUGCCGCCGGGCGCCAUGCCUGCAGGUCGACUCUAGAAAACAUG”, the binding signal was 5.17 log2 enrichment (interaction score) with PUM1 PUF domain R1-KHR, 2.62 log2 enrichment (interaction score) with PUM1 PUF domain R1-VYR and 2.96 log2 enrichment (interaction score) with PUM1 PUF domain R1-KDS.
For the sequence “GGCUAGAACUAGUGGAUCCCCCGGCGCCCGGCGGCUCGAGCCCGGGUAAGCGUAAAUAGUCUGCAUGCCGCCGGGCGCCAUGCCUGCAGGUCGACUCUAGAAAACAUG”, the binding signal is 5.27 log2 enrichment (interaction score) with PUM1 PUF domain R8-KHG and 2.45 log2 enrichment (interaction score) with PUM1 PUF domain R8-RWD.
In the case of “GGCUAGAACUAGUGGAUCCCCCGGCGCCCGGCGGCUCGAGCCCGGGUAAGGGUAAAUAGUCUGCAUGCCGCCGGGCGCCAUGCCUGCAGGUCGACUCUAGAAAACAUG”, the binding signal with PUM1 PUF domain R8-KHG is 3.34 log2 enrichment (interaction score).
For “GGCUAGAACUAGUGGAUCCCCCGGCGCCCGGCGGCUCGAGCCCGGGUAAGUGUAAAAAGUCUGCAUGCCGCCGGGCGCCAUGCCUGCAGGUCGACUCUAGAAAACAUG”, the binding signal with PUM1 PUF domain R2-NRD is 3.12 log2 enrichment (interaction score).
For the sequence “GGCUAGAACUAGUGGAUCCCCCGGCGCCCGGCGGCUCGAGCCCGGGUAAGUGGAAAUAGUCUGCAUGCCGCCGGGCGCCAUGCCUGCAGGUCGACUCUAGAAAACAUG”, in the assay with PUM1 PUF domain R6-SRE, the binding signal was 5.64 log2 enrichment (interaction score).
On to “GGCUAGAACUAGUGGAUCCCCCGGCGCCCGGCGGCUCGAGCCCGGGUAAGUGUUAAUAGUCUGCAUGCCGCCGGGCGCCAUGCCUGCAGGUCGACUCUAGAAAACAUG”, for which the binding signal with PUM1 PUF domain R5-RQI was 4.62 log2 enrichment (interaction score); with PUM1 PUF domain R5-KAE it was 2.99 log2 enrichment (interaction score).
For the sequence “GGCUAGAACUAGUGGAUCCCCCGGCGCCCGGCGGCUCGAGCCCGGGUAAGUGUCAAUAGUCUGCAUGCCGCCGGGCGCCAUGCCUGCAGGUCGACUCUAGAAAACAUG”, the binding signal in the assay with PUM1 PUF domain R5-RQI is 2.06 log2 enrichment (interaction score); with PUM1 PUF domain R5-KAE, 3.8 log2 enrichment (interaction score); with PUM1 PUF domain R5-MPR, 2.13 log2 enrichment (interaction score).
“GGCUAGAACUAGUGGAUCCCCCGGCGCCCGGCGGCUCGAGCCCGGGUAAGUGUAAUUAGUCUGCAUGCCGCCGGGCGCCAUGCCUGCAGGUCGACUCUAGAAAACAUG”: in the assay with PUM1 PUF domain R3-RER, the binding signal was 4.06 log2 enrichment (interaction score).
On to “GGCUAGAACUAGUGGAUCCCCCGGCGCCCGGCGGCUCGAGCCCGGGUAAGUGUAAAUGGUCUGCAUGCCGCCGGGCGCCAUGCCUGCAGGUCGACUCUAGAAAACAUG”, for which the binding signal with PUM1 PUF domain R1-KDS is 2.77 log2 enrichment (interaction score).
Turning to “GGCUAGAACUAGUGGAUCCCCCGGCGCCCGGCGGCUCGAGCCCGGGUAAGUGUACAUAGUCUGCAUGCCGCCGGGCGCCAUGCCUGCAGGUCGACUCUAGAAAACAUG”, the binding signal was 3.9 log2 enrichment (interaction score) in the assay with PUM1 PUF domain R4-PHK and 2.91 log2 enrichment (interaction score) in the assay with PUM1 PUF domain R4-APR.
With “GGCUAGAACUAGUGGAUCCCCCGGCGCCCGGCGGCUCGAGCCCGGGUAAGUGUAUAUAGUCUGCAUGCCGCCGGGCGCCAUGCCUGCAGGUCGACUCUAGAAAACAUG”, the binding signal with PUM1 PUF domain R4-APR is 2.82 log2 enrichment (interaction score).
